The campaign covered roughly 2,100 compounds. About 320 (15%) were called active. Not shown: some 52% with an inconclusive outcome. The list shows a part of the results. Unmarked numbers belong to inactive results. The call rests on the fitted dose curve; in most records, active means well fitted cell-killing curve with a large enough effect; inconclusive means small, poorly fitted or top-dose-only effect, or effect the other way; inactive means flat fitted curve, though single readings scatter.
assay: Viability Counterscreen for CMV-Luciferase Assay of Inhibitors of ATXN expression; conditions: HEK-293 CMV-luciferase cells viability, protease fluorescence, 24 h; activity change, negative = cytotoxicity: at the top concentration; further: nearly all actives have a fitted effect of over 55% in size
In short: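 Dosing on CMV-luciferase HEK-293 cells for 24 hr, 37 °C. Luminescence read with SteadyGlo; cytotoxicity measured first as Gly-Phe-AFC protease fluorescence, 25 uM final substrate, 30 min.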
On the % scale 0 is the no-effect control and ±100 the full control effect; potency means the concentration at half of the fitted maximal effect.

Structure (SMILES) | activity change, negative = cytotoxicity | Potency
Cc1sc(NC(=O)c2cc(-c3ccc(Cl)cc3)nc3ccccc23)c(C(N)=O)c1C |  | 8.91 µM (active)
Cc1ccccc1N=Nc1ccc(O)c2ncccc12 |  | 7.94 µM (active)
C=CCc1cccc(CNc2nc3ccccc3n2C(C)C)c1O | -1.07% [at 57.5 µM] | 
O=C(Nc1ccc(NC(=O)c2cccs2)cc1)c1ccc2c(c1)OCO2 | -1.89% | 
Cc1c(C(=O)NCc2ccc(C(F)(F)F)cc2)sc(=O)n1Cc1cccc(F)c1 | 12% [at 57.5 µM] | 
CCCC(=O)Nc1ccc2nc(SCC(=O)N3CCCC3)sc2c1 | 10.3% [at 57.5 µM] | 
Cc1ncc(CO)c(/C=N/NC(=O)c2cccc(S(=O)(=O)N3CCCC3)c2)c1O | 29.5% [at 57.5 µM] | 
OC[C@@H]1CN(Cc2ccncc2)C[C@H](n2cnc3c(N4CCN(c5ccccc5)CC4)ncnc32)O1 | -2.73% | 
COc1ccc(C(=O)/C=C/c2ccc(OC3CSC3)cc2)cc1OC | 14.2% | 
O=C(NN=Cc1ccc(O)cc1O)c1ccccc1NS(=O)(=O)c1cccs1 | -18.8% | 
Cn1ncc2c(Nc3cccc(Cl)c3)nc(Nc3cccc(Cl)c3)nc21 | -16.3% [at 57.5 µM] | 
CN(C)S(=O)(=O)c1cccc(N2C(=O)CC3(CCCCC3)CC2=O)c1 | -2.8% | 
COc1ccc(Cc2nnc(N/N=C/c3ccccc3O)[nH]c2=O)cc1OC |  | 5.62 µM (active)
Cc1cc(=O)oc2c1c(C)nn2-c1cccc(Cl)c1 | 0.11% | 
CCc1ccc(/C=C/C(=O)c2cc(Br)ccc(=O)c2O)cc1 |  | 28.2 µM (active)
O=C(CSc1nc2ncc(Br)cc2[nH]1)Nc1ccccc1-c1ccccc1 | -18.9% [at 57.5 µM] | 
CN(C)CCNC(=O)c1cccc(-c2cnc3c(NC=O)cc(/C=C/c4ccccc4)cn23)c1 |  | 28.2 µM (active)
CCCc1nc2c(c(=O)c3ccccc3n2C)c(=O)n1C1CCCCCC1 |  | 20 µM (active)
O=S(=O)([N-]c1nc2ccccc2nc1-[n+]1ccc(Cc2ccccc2)cc1)c1ccc(Br)s1 |  | 3.55 µM (active)
CC(O)(c1ccccc1)c1nc(-c2ccncc2)cs1 (stereo unspecified) | 19.3% | 
CCc1cc[n+](C2=C([O-])c3ccccc3C(=O)/C2=N\S(=O)(=O)c2cccs2)cc1 |  | 17.8 µM (active)
O=C1C=C(Nc2ccccc2O)c2ccccc2C1=O |  | 20 µM (active)
CC(=O)C(C(C)=O)c1c(Cl)c(O)c(O)c2c(C(=O)c3ccccc3)coc12 |  | 7.08 µM (active)
COC(=O)c1c(C)oc2ccc(N(C(=O)c3ccncc3)S(=O)(=O)c3ccc(C)cc3C)cc12 | -27.7% | 

Structure (SMILES) | activity change, negative = cytotoxicity | Potency
Cc1cc(C)nc(/N=C(\N)Nc2ccc(OCc3ccccc3)cc2)n1 | -27.6% [at 57.5 µM] | 
COC(=O)c1ccsc1NC(=O)CN1CCN(Cc2ccc3c(c2)OCO3)CC1 | 9.4% [at 57.5 µM] | 
CCn1c2ccccc2c2cc(/C=C(/C#N)C(N)=S)ccc21 | -29.2% | 
COc1ccccc1C(=O)Nc1nc(-c2ccc(S(=O)(=O)N3CCOCC3)cc2)cs1 | -25% | 
CC(=O)c1ccc(C(=O)Nc2nnc(-c3ccc(Cl)cc3)o2)cc1 | -18.4% | 
CC1(C(=O)NC2CCN(Cc3ccccc3)CC2)CCN1Cc1ccc2ccccc2c1 (stereo unspecified) | -17.7% | 
CCC(C)(C)c1ccc(OCCCC[n+]2ccc(C)cc2)c(C(C)(C)CC)c1 | -27.3% | 
COc1ccc(CC(=O)Nc2nc(-c3ccc(OC)c(OC)c3)cs2)cc1OC | -25.3% | 
CC(=O)N1CCN(c2ccc(Oc3ccc([N+](=O)[O-])c(C(F)(F)F)c3)cc2)CC1 | -28.6% [at 57.5 µM] | 
CCOC(=O)c1cnc2ccc(OC)cc2c1Nc1ccc(N2CCN(C)CC2)cc1 | -29.6% [at 57.5 µM] | 
COc1ccc(NC(=O)c2oc3ccc(S(=O)(=O)N4CCC5(CC4)OCCO5)cc3c2C)cc1 | -13.9% | 
O=S(=O)(c1ccc(F)cc1)c1snnc1-c1ccccc1 |  | 10 µM (active)
Cc1nc2ccc(NC(=O)c3ccc(S(=O)(=O)N(C)c4ccccc4)cc3)cc2s1 | -14% | 
COc1ccc(Cl)cc1S(=O)(=O)N1CCN(C(=O)c2n[nH]c(=O)c3ccccc23)CC1 | -12.8% | 
Cc1ccc2nc(SCc3ccc([N+](=O)[O-])cc3)[nH]c2c1 | -7.46% | 
COc1cc2nc(N(C)C)nc(N)c2cc1OC |  | 25.1 µM (active)
Cc1ccc(/C=C2/CNC/C(=C/c3ccc(C)cc3)C2=O)cc1 |  | 8.91 µM (active)
COc1ccc(-c2n(CC(=O)OC3CC(C)CCC3C(C)C)c3ccccc3[n+]2C)cc1 (stereo unspecified) |  | 7.94 µM (active)
N#C/C(=C/c1ccc(Sc2nc3ccccc3[nH]2)o1)c1cccc(F)c1 | -26.5% | 
OCCN(Cc1ccccc1)CC(O)COc1ccc(-c2ccccc2)cc1 (stereo unspecified) | -8.58% [at 57.5 µM] | 
COc1cc(OC)c(OC)cc1/C=C1\CC(C)C/C(=C\c2cc(OC)c(OC)cc2OC)C1=O (stereo unspecified) | -29.6% [at 57.5 µM] | 
CCC(=O)NC(c1ccc(C)cc1)c1cc([N+](=O)[O-])c2cccnc2c1O (stereo unspecified) |  | 15.8 µM (active)
CN(C)CCNc1ncnc2c1sc1nc(N3CCOCC3)c3c(c12)CC(C)(C)SC3 |  | 17.8 µM (active)
O=C(CN1C(=O)c2ccccc2S1(=O)=O)c1ccc(O)c(O)c1 | -3.1% | 

Structure (SMILES) | activity change, negative = cytotoxicity | Potency
CC(C)(C)S(=O)(=O)/C(C#N)=N/Nc1ccc(Cl)cc1 |  | 25.1 µM (active)
Cc1nn(-c2ccccn2)c2c1C(=O)CC(C)(C)C2N=[N+]=[N-] (stereo unspecified) | 2.56% | 
CC(C)C[C@H](NC(=O)c1[nH]cnc1C(=O)Nc1ccc(CNC(=O)OC(C)(C)C)cc1)C(=O)OCc1ccccc1 | -11% | 
COc1cc2nc(CN(C)Cc3ccc(SC)cc3)[nH]c(=O)c2cc1OC | -19% [at 57.5 µM] | 
CC(C)(C)c1ccc(OCCn2nc(C(=O)O)c3ccccc3c2=O)cc1 | -4.92% [at 57.5 µM] | 
Cc1ccnc(NC(=O)C2CCN(S(=O)(=O)c3c(C)c(C)cc(C)c3C)CC2)c1 |  | 15.8 µM (active)
O=C(Nc1ccc(Br)cc1)c1cccc(OC(=S)N2CCOCC2)c1 | 12.8% | 
O=C(NC(Nc1ncc(S(=O)(=O)c2ccc([N+](=O)[O-])cc2)s1)(C(F)(F)F)C(F)(F)F)c1ccc(Cl)cc1 |  | 10 µM (active)
Nc1ccc2c(c1)OC1(CCCC1)O2 | -18% | 
CCCN(CCC)S(=O)(=O)c1ccc(C(=O)Nc2nnc(-c3cc(OC)cc(OC)c3)o2)cc1 |  | 7.08 µM (active)
Oc1c(C(Nc2ccccn2)c2cccnc2)cc(Cl)c2cccnc12 (stereo unspecified) | 20.9% [at 57.5 µM] | 
Cc1ccc(Nc2c(-c3ccccn3)nc3cccc(C)n23)cc1 |  | 3.98 µM (active)
Cn1c(CCc2nc3ccccc3[nH]2)nnc1SCC#N | 15.7% [at 57.5 µM] | 
Cc1nc(SC2CC(=O)N(c3ccccc3)C2=O)n[nH]1 (stereo unspecified) | -17.3% [at 57.5 µM] | 
c1nc(CCO[C@H]2CCCCO2)cc2cc3c(cc12)OCO3 | -23.6% | 
CC(C(=O)c1ccc(-c2ccccc2)cc1)[n+]1cccc(NC(=O)c2ccccc2)c1 (stereo unspecified) | -18.3% | 
CC(=O)NC(c1ccco1)c1ccc2cccnc2c1O (stereo unspecified) | -22.3% | 
c1cnc2c(c1)ccc1cccnc12 |  | 5.01 µM (active)
N=c1ccn(CC(=O)c2ccc(-c3ccccc3)cc2)cc1 | -17.4% | 
N=c1n(CCN2CCCCC2)c2ccccc2n1CC(O)c1ccc(Cl)c(Cl)c1 (stereo unspecified) |  | 20 µM (active)
CC1CCN(Cc2c(C(=O)N/N=C/c3cc(Br)ccc3O)nnn2-c2nonc2N)CC1 | -14% | 
O=C(Nc1nnc(C2CC2)o1)c1ccc(S(=O)(=O)N2CCCc3ccccc32)cc1 |  | 11.2 µM (active)
O=C(Nc1ccc(Oc2ccc(NC(=O)Nc3ccc([N+](=O)[O-])cc3)cc2)cc1)Nc1ccc([N+](=O)[O-])cc1 |  | 10 µM (active)
O=C(NC(Nc1nc2ccc([N+](=O)[O-])cc2s1)(C(F)(F)F)C(F)(F)F)c1ccccc1 |  | 0.562 µM (active)

Structure (SMILES) | activity change, negative = cytotoxicity | Potency
CCCc1cc(NCc2ccccn2)n2nc(C)c(-c3ccccc3)c2n1 | -18.3% | 
CCN(CC)CCCNc1nc2ccccc2c2nc(-c3ccncc3)nn12 |  | 15.8 µM (active)
CCOc1ccc(-c2c[n+]3c(n2-c2ccccc2)CCCCC3)cc1 | -17.8% [at 57.5 µM] | 
CN1CCC(N(C)C(=O)c2ccc(Cl)c(S(=O)(=O)N3CCc4ccccc43)c2)CC1 | -12.2% [at 57.5 µM] | 
O=C(CSc1nnc(-c2ccc(Br)cc2)o1)Nc1cccc(C(=O)O)c1 | 24.3% [at 57.5 µM] | 
CCOC(=O)Cn1cc(C(=O)c2ccco2)c2ccccc21 | 0.882% | 
CN(C)CCNc1ncnc2c1ncn2[C@H]1CN(Cc2ccc(-c3ccccc3)cc2)C[C@@H](CO)O1 | -5.63% [at 57.5 µM] | 
CCCCOc1ccccc1NC(=O)c1scc2c1OCCO2 | -13.6% | 
Cn1c(COc2ccc(Cl)cc2)nnc1SCc1ncc(-c2ccccc2)o1 | -18.9% [at 57.5 µM] | 
O=C(NCc1ccco1)c1ccc(-c2cccc(Cl)c2)o1 | -7.88% [at 57.5 µM] | 
Clc1cccc(-c2nc(NCc3cccnc3)c3ccccc3n2)c1 | -12.7% [at 57.5 µM] | 
COc1ccc(/C=C2\SC(=S)N(CCCC(=O)NNC(=O)c3ccccc3O)C2=O)cc1 |  | 20 µM (active)
Nc1nc(NCCc2ccccc2)nc(NCc2ccccc2)c1[N+](=O)[O-] | -23.9% [at 57.5 µM] | 
COc1cccc(-c2sc3ccccc3c2-c2ccc(OCCN3CCCC3)cc2)c1 | -4.65% | 
O=C(Nc1nc(-c2ccccn2)cs1)Nc1ccc(F)cc1F |  | 11.2 µM (active)
Cc1cccc(OCCCC(=O)Nc2nc3ccccc3[nH]2)c1 | -23.8% | 
COC(=O)c1ccccc1S(=O)(=O)NNC(=O)Nc1ccccc1 | 7.74% | 
Cc1ccc(Nc2c(-c3ccccn3)nc3cc(C)ccn23)cc1 |  | 3.55 µM (active)
Cc1occc1C(=O)N/N=C/c1c(O)ccc2ccccc12 | 29.1% [at 57.5 µM] | 
CC(=O)C(=Cc1cccc(C#N)c1)C(=O)c1ccccc1 |  | 22.4 µM (active)
CC(C)(C)c1ccc(CC(=O)N2CCC2(C)C(=O)Nc2cnc3ccccc3c2)cc1 (stereo unspecified) | -1.12% | 
O=C(NCc1ccccc1C(F)(F)F)c1cccc2c1C(=O)c1ccc(N3CCC(N4CCCCC4)CC3)cc1S2(=O)=O | -2.76% | 
C=CCn1cnc2c(c1=O)c1nc3ccccc3nc1n2/N=C/c1cc(OC)c(OC)c(OC)c1 |  | 11.2 µM (active)
COc1cc2ccnc(Cc3cccc(OC)c3OC)c2cc1OC | 10.6% [at 57.5 µM] | 

Source: PubChem BioAssay AID1745849 (National Center for Advancing Translational Sciences (NCATS), 2022)
